Tb PYK inh: qHTS of Trypanosoma Brucei Inhibitors; pyruvate kinase (Trypanosoma brucei), Q57TT1; TbPYK enzyme, Kinase-Glo Plus ATP luminescence, 45 min; Potency, µM (series often up to 76.8 µM), for inactives: top-dose activity, negative = inhibition, most hits filed as inhibitors; actives 0.12% (n = 410,000); AID 624173, 2012; note: potency is the fitted concentration of half-maximal effect; % is set by controls: 0 for no effect and ±100 for the full control effect; nearly all actives have a fitted effect of over 50% in size
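T. brucei PYK with substrate was exposed to pin-transferred compounds across a concentration series, then started with 130 uM ADP (final). After 45 min at room temperature, Kinase-Glo Plus luminescence was read, normalized and curve-fitted.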
Cycloheximide cs: Cycloheximide Counterscreen for Small Molecule Inhibitors of Shiga Toxin; cell reporter, cycloheximide protein synthesis inhibition counterscreen; max response, %; actives 12% (n = 300,000); AID 2314, 2010; in the data active = max response mostly above about 13%, no sharp cut-off; inactive = mostly below about 14%; note: read at 38.3 µM for the half of the compounds with a filed dose; 0% is about no effect
LmPK inhibitor: qHTS Assay for Inhibitors of Leishmania Mexicana Pyruvate Kinase (LmPK); Potency, µM (highest dose often 57.5 µM), for the others: top-dose activity change, negative = inhibition, actives largely listed as inhibitors; purified LmPK, Kinase-Glo ATP luminescence, 1 h; actives 0.37% (n = 290,000); Q27686; note: potency is the fitted concentration of half-maximal effect; % is set by controls: 0 for no effect and ±100 for the full control effect
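Pyruvate kinase activity monitored as ATP production (luciferase luminescence). Conditions: 0.1 nM enzyme, 0.5 mM PEP, 0.1 mM ADP, 1 h, RT; normalized against uninhibited and no-enzyme wells.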
Shiga inhibitor: A qHTS for Small Molecule Inhibitors of Shiga Toxin; inhibition, % at 38.7 µM; Vero cells, Shiga toxin protein synthesis inhibition reporter; actives 9.2% (n = 290,000); in the data active = inhibition mostly above about 28%, no sharp cut-off; inactive = mostly below about 43%; note: 0% is about no effect
FBPA Giardia inh: qHTS Assay for Inhibitors of Fructose-1,6-bisphosphate Aldolase from Giardia Lamblia; A8B2U2; purified Giardia FBPA; Potency, µM (series often up to 59.6 µM), inactives show at the highest dose activity, negative = inhibition, usual class: inhibitors; actives 0.71% (n = 290,000); AID 2451, 2010; note: potency is the fitted concentration of half-maximal effect; % is set by controls: 0 for no effect and ±100 for the full control effect; nearly all actives have a fitted effect of over 55% in size
Target sequence (A8B2U2 whole entry, looked up): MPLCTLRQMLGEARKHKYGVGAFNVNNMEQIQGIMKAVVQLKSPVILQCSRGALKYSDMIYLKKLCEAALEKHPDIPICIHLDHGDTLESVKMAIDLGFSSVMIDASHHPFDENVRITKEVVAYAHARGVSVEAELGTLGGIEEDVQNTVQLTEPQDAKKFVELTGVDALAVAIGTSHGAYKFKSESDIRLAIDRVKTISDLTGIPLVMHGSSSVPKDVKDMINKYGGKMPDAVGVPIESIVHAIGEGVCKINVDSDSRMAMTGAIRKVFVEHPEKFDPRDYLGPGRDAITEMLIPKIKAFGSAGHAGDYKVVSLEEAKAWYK
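Giardia FBPA (40 nM reagent) was preincubated 10 min at RT with compound (up to 57.5 uM final), then substrate plus GAPDH/TPI/NAD/arsenate coupling system with diaphorase/resazurin was added; resorufin fluorescence (525/598 nm) was read after 20 min.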
Sm TGR block: qHTS Assay for the Inhibitors of Schistosoma Mansoni Peroxiredoxins. actives 3% (n = 360,000). Schistosoma mansoni thioredoxin glutathione reductase (TGR), Q962Y6. Potency, µM (top dose mostly 114 µM), for the others: at the highest dose activity change, negative = inhibition, hits mostly inhibitors. AID 485364, 2010. purified TGR, DTNB reduction, TNB absorbance 405 nm; note: potency is the fitted concentration of half-maximal effect; % is set by controls: 0 for no effect and ±100 for the full control effect; nearly all actives have a fitted effect of over 60% in size
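TGR 20 nM + NADPH 100 uM (dispensed conc.), cpd preinc 15 min RT; start with NADPH (500 uM addition) then DTNB (15 mM addition). Kinetic TNB absorbance, 405 nm filter. Four-parameter Hill fit across titration.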
An asterisk follows results filed as active; ? = inconclusive; / = not tested or not shown; + = active, no number; [ ] = remark or other dose. This is one part of a sample in which hits are shown more often than they occur. Unless noted, calls come from the whole dose curve; as a rule, active = well fitted curve in the direction sought with a large enough effect; inconclusive = small, poorly fitted or top-dose-only effect, or another doubt; inactive = no such curve, though single readings can be large; an effect the other way counts as inactive or inconclusive.

SMILES	Tb PYK inh	Cycloheximide cs	LmPK inhibitor	Shiga inhibitor	FBPA Giardia inh	Sm TGR block
CCOC(=O)N1CCN(Cc2nc(-c3cccc(Cl)c3)no2)CC1	-1.3%	-3.0	4.0%	7.4	0.4%	0.8%
CCOc1ccc(CCNC(=O)NCc2noc3ccc(C)cc23)cc1	-1.4%	/	/	/	/	0.6%
C/C(=C\C(=O)c1ccccc1)NCc1ccc(F)cc1	0.6%	59.6*	-0.7%	109.8*	-1.0%	4.9%
O=C1C=C(Nc2ccccc2O)c2ccccc2C1=O	4.1%	16.8*	-11.6%	84.5*	17.7µM*	-35.2%
NC(=O)C1CCCN(C(=O)c2cccc(NC(=O)c3cccs3)c2)C1 (stereo not drawn)	1.8%	/	/	/	/	1.6%
COc1ccc(CCN(C)C(=O)CCc2nnc(-c3ccccc3)o2)cc1OC	-5.3%	58.9*	-18.0%	65.4*	2.5%	-8.7%
C#C[C@]1(O)CC[C@H]2C3CCC4=Cc5oncc5CC4(C)C3CCC21C (stereo partly drawn)	/	/	/	/	-4.7%	/
Cc1cccc(C(=O)N/N=C/c2cc(Br)c(Br)o2)c1	-9.4%	19.1	1.3%	32.6*	7.3%	-13.6%
CC1(C)CC(=O)C(C=NCCN2CCN(C(=O)NC34CC5CC(CC(C5)C3)C4)CC2)=C(O)C1	1.3%	-3.5	-1.5%	4.9	3.4%	35.5µM*
CCOC(=O)CC(=O)CSc1nc2cc(C)ccc2cc1C	1.0%	5.4	5.3%	25.2	9.0%	-3.6%
CC1CCC2C(=O)OC(CN3C(=O)c4ccccc4C3=O)CN2C1c1ccc(Br)cc1 (stereo not drawn)	/	/	/	/	0.4%[12.9 µM]	/
Cc1cccc(Cn2c(C)c(C)c3cc(C(=O)NCc4ccco4)ccc32)c1	-1.0%[15.4 µM]	/	/	/	/	6.5%
COc1ccc(C(=O)CN2C(=O)COc3ccccc32)cc1	-0.1%	9.9	2.4%	34.3	1.7%	0.0%
COc1cc(C)ccc1OCC(=O)Nc1ccc2c(c1)OCO2	0.1%	/	/	/	/	-6.0%
CCCCNC(=O)CSc1nnc(C)c2c(C)n(-c3ccccc3)nc12	4.5%	38.3*	/	74.1*	/	47.3%
O=C(Nc1cc2c(cc1C(=O)c1ccccc1Br)OCCO2)c1ccccc1	-6.7%	/	/	/	/	-1.8%
CCOc1ncccc1C(=O)N=c1sccn1C	-0.9%	-1.3	0.3%	4.2	-1.0%	-6.0%
CCc1ccccc1Oc1ccc(S(=O)(=O)N2CCN(C)CC2)cn1	-0.9%	/	/	/	/	5.3%
O=C(COC(=O)C1=COCCO1)NCc1ccc(Cl)cc1	3.2%	16.9	5.5%	33.5	-1.3%	4.4%
Cc1ccc(S(=O)(=O)CCC(=O)Nc2sccc2C#N)cc1	-1.1%	/	/	/	/	44.7µM*
CC(C)c1ccc(/C=C/C2=NNC(=O)CC2)cc1	-27.0%	32.5*	-5.2%	84.8*	-10.3%	4.3%
Cc1ccc(S(=O)(=O)NC(=O)c2cc(C)n(-c3ccccc3)c2C)cc1	-10.3%	8.4	0.8%	-23.5	23.5%	5.3%
CC(=O)Nc1ccc(N2C(=O)CC(N3CC(C)OC(C)C3)C2=O)cc1 (stereo not drawn)	3.5%	-3.3	3.0%	-9.0	-1.6%	22.4µM*
CC(=O)NCCNC(=O)CCCn1c(=O)[nH]c2ccsc2c1=O	6.6%	/	/	/	/	3.9%
Cc1cccc(-c2noc(CCCC(=O)NCc3ccco3)n2)c1	-1.3%	/	/	/	/	-2.0%
SMILES	Tb PYK inh	Cycloheximide cs	LmPK inhibitor	Shiga inhibitor	FBPA Giardia inh	Sm TGR block
CCN1CCN(C(=O)CS(=O)Cc2nc(-c3cccc(C)c3)oc2C)CC1 (stereo not drawn)	3.5%	14.6	-2.1%	-3.4	10.5%	39.8µM*
Cc1cccc(NC(=O)CS(=O)CC(=O)Nc2cnc3ccccc3c2)c1C (stereo not drawn)	6.9%	6.2	-1.7%	-18.2	16.1%	-18.2%
CCOC(=O)c1c(C)[nH]c(C(=O)OCc2ccccc2)c1C	9.3%	87.2*	-5.5%	59.5*	/	-8.2%
CCn1c(C)c(C(=O)Nc2ccc(OC)cc2)c2cc(OC)ccc21	0.0%	19.4*	0.8%	27.3	-8.7%	-7.0%
O=C(NCC(=O)N(Cc1cccs1)C(C(=O)NC1CCCCC1)c1ccncc1)c1ccco1 (stereo not drawn)	-0.5%	-3.0	-0.4%	13.9	-7.3%	44.7µM*
COc1ccc(/C(N)=N/OC(=O)c2cccc([N+](=O)[O-])c2C)cc1OC	-3.0%	-3.0	0.9%	-8.3	-2.8%	-0.8%
CC(=O)Nc1c(C(=O)Nc2ccc3c(c2)OCO3)oc2ccccc12	-1.0%	41.8*	1.0%	113.8*	?	0.4%
Cn1cccc1C(=O)N1CCC2(CC1)CCN(c1ccccc1)CC2	3.7%	/	/	/	4.0%	/
Cc1ccccc1N1C(=O)CC(N(O)c2ccccc2)C1=O (stereo not drawn)	0.6%	10.8	1.7%	36.8	?	39.8µM*
CCOC(=O)c1sc(=NC(=O)CCS(=O)(=O)c2ccccc2)n(C)c1C	0.1%	7.5	5.3%	1.0	8.3%	-0.1%
Cc1ccc(S(=O)(=O)CCc2ccccn2)cc1	-7.0%	-2.0	1.5%	-1.9	2.4%	-7.9%
Cc1ccnc(NC(=O)C2CC(=O)N(c3ccc4c(c3)OCCO4)C2)c1 (stereo not drawn)	3.2%	34.5*	-13.5%	92.4*	/	8.7%
N#C/C(=N\Nc1ccc(Cl)cc1)C(=N)N1CCCCC1	7.9%	22.6	6.1%	+	/	7.3%
CCC(=O)N1CCc2cc(S(=O)(=O)NCCC(=O)Nc3cccc(SC)c3)ccc21	3.0%	/	/	/	/	-2.9%
CCN(CCO)C1CC(=O)N(c2ccccc2C)C1=O (stereo not drawn)	-5.9%	-2.3	-0.8%	-0.6	-14.0%	6.31µM*
CC1=CN2C(=N)/C(=C/c3ccc(C)o3)C(=O)N=C2S1	-7.8%	24.1*	-15.4%	53.3*	6.4%	-24.7%
O=C(Cc1ccccc1[N+](=O)[O-])OCc1cccc([N+](=O)[O-])c1	/	31.5*	-2.2%	91.7*	/	12.3%
COc1cccc(/C=N/NC(=O)c2ccoc2C)c1	-9.7%	42.3*	12.6µM*	57.2*	-4.7%	-5.9%
CCCN(C(=O)c1c(C)oc2ncn(CC(C)C)c(=O)c12)c1ccccc1C	-5.3%	/	/	/	/	6.8%
Cc1cc(C)cc(OCC(=O)O/N=C(\N)c2cccnc2)c1	0.3%	16.1*	-4.0%	34.2	4.5%	-7.1%
COc1cccc(-c2ccc(NC(=O)C3CCCN(Cc4nccn4C)C3)cc2)c1 (stereo not drawn)	9.5%	22.2*	1.2%	35.1*	/	-27.0%
C(=C\c1ccccc1)/C=N/N1CCN(c2ccccn2)CC1	-8.2%	39.4*	-17.4%	48.2*	4.7%	-7.2%
O=C(/C=C/c1ccco1)N(Cc1cccc(F)c1)C1CCS(=O)(=O)C1 (stereo not drawn)	-6.8%	-9.9	-5.4%	-3.8	/	10µM*
CC(C)c1nc(SCC(=O)N2CCc3ccccc32)n[nH]1	-2.6%	20.8*	6.2%	47.3	1.2%	-1.4%
COc1cc(N)c2ncsc2c1	-10.8%	/	/	/	/	/

Screening data as filed in PubChem.
